This is an account of results in PubChem BioAssay (EPA / NIEHS).

SMILES strings stand for the structures. “And” between values parts separate entries of the source, which are not always exact repeats. Equal values may be shown once. More than one record can exist for a structure, and the calls need not agree. The source made the active and inactive calls. The calls were made as follows: active = hit-call score of the fitted dose curve at least 0.9, where 1 is the maximum; inactive = score below 0.9.

Read-out in experiment [1]: TIMP metallopeptidase inhibitor 2 (TIMP2), TIMP2 (gene 7077)
As to the kind of experiment: BSK_KF3CT_TIMP2: BioMAP Diversity Plus: KF3CT Assay for TIMP metallopeptidase inhibitor 2 (TIMP2) Biomarker Activity (AID 2283071). To be noted: primary human keratinocytes with fibroblasts; actives raise or lower the signal. In short, it runs like this: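 Human primary keratinocyte/foreskin fibroblast co-culture dosed with chemical and sampled at 24 h. TIMP-2 levels quantified by ELISA; bidirectional fitting against DMSO negative control as baseline.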

Read-out in experiment [2]: Transforming growth factor beta 1 (TGFb1), TGFB1 (gene 7040)
As to the kind of experiment: BSK_KF3CT_TGFb1: BioMAP Diversity Plus: KF3CT Assay for Transforming growth factor beta 1 (TGFb1) Biomarker Activity (AID 2283072). Conditions: primary human keratinocytes with fibroblasts; actives raise or lower the signal. In short, it runs like this:
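Human keratinocyte plus foreskin fibroblast primary co-culture, dosed with chemical for 24 h. TGF-b1 quantified by ELISA. Activity fitted bidirectionally against DMSO negative control as baseline.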

Read-out in experiment [3]: C-C motif chemokine 2 (Homo sapiens) (UniProt P13500)
As to the kind of experiment: BSK_KF3CT_MCP1: BioMAP Diversity Plus: KF3CT Assay for Monocyte Chemoattractant Protein 1 (MCP1/CCL2) Biomarker Activity (AID 2283073). Conditions: primary human keratinocytes with fibroblasts; actives raise or lower the signal. In short, it runs like this: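 Keratinocytes and foreskin fibroblasts were co-cultured, dosed with chemical, and sampled 24 h later. MCP-1 was quantified by ELISA, and the endpoint was analyzed with bidirectional fitting using DMSO as negative control.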

Read-out in experiment [4]: Matrix Metallopeptidase 9 (MMP9), MMP9 (gene 4318)
As to the kind of experiment: BSK_KF3CT_MMP9: BioMAP Diversity Plus: KF3CT Assay for Matrix Metallopeptidase 9 (MMP9) Biomarker Activity (AID 2283074).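 As to AC50: MMP9 protein level quantified by ELISA in the co-culture.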 To be noted: primary human keratinocytes with fibroblasts; actives raise or lower the signal. The method in brief: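 Human keratinocyte/foreskin fibroblast co-culture; compound added; 24 h; MMP-9 by ELISA; bidirectional fit vs DMSO baseline.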

Read-out in experiment [5]: urokinase plasminogen activator (uPA), PLAU (gene 5328)
As to the kind of experiment: BSK_KF3CT_uPA: BioMAP Diversity Plus: KF3CT Assay for urokinase plasminogen activator (uPA) Biomarker Activity (AID 2283075). Conditions: primary human keratinocytes with fibroblasts; actives raise or lower the signal. In short, it runs like this:
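ELISA readout of uPA, analyzed for signal gain or loss relative to DMSO, from a human primary keratinocyte–foreskin fibroblast co-culture measured 24 h after chemical treatment.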

Read-out in experiment [6]: E-selectin (Homo sapiens) (UniProt P16581)
As to the kind of experiment: BSK_LPS_Eselectin: BioMAP Diversity Plus: LPS Assay for Eselectin Biomarker Activity (AID 2283077). Conditions: primary human HUVEC with PBMC; actives raise or lower the signal. In short, it runs like this:
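Signal of E-selectin, detected by ELISA, served as the endpoint; cells were umbilical vein endothelium with PBMC, read 24 h after treatment. DMSO defined baseline, and both increases and decreases were fitted.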

Read-out in experiment [7]: Interleukin-8 (IL8), CXCL8 (gene 3576)
As to the kind of experiment: BSK_LPS_IL8: BioMAP Diversity Plus: LPS Assay for Interleukin-8 (IL8) Biomarker Activity (AID 2283078). To be noted: primary human HUVEC with PBMC; actives raise or lower the signal. In short, it runs like this:
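Endothelial cells and PBMC from human donors are co-cultured, treated with chemicals and LPS, then assayed for IL-8 by ELISA after 24 h. Parallel SRB staining (0.1% SRB after 10% TCA fixation, 560 nm) flags cytotoxicity.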

Experiment [8] in a line: BSK_LPS_SRB: Viability Assessment in the BioMAP Diversity Plus: LPS Assay (AID 2283079).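 Also: total protein by sulforhodamine B absorbance as a cytotoxicity measure; measured one day after compound addition; fitted in both directions against DMSO so loss or gain of signal counts.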 Conditions: primary human HUVEC with PBMC. The method in brief: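 Overt cytotoxicity was gauged by sulforhodamine B total-protein staining in a primary human vascular endothelial and mononuclear cell co-culture 24 h post-dosing. Activity was fitted in both directions relative to DMSO.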

Read-out in experiment [9]: Monocyte Chemoattractant Protein-1 (MCP1), CCL2 (gene 6347)
As to the kind of experiment: BSK_LPS_MCP1: BioMAP Diversity Plus: LPS Assay for Monocyte Chemoattractant Protein-1 (MCP1) Biomarker Activity (AID 2283081).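 As to AC50: secreted MCP-1 protein quantified by ELISA in culture supernatant.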 To be noted: primary human HUVEC with PBMC; actives raise or lower the signal. In short, it runs like this:
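LPS-stimulated HUVEC/PBMC co-culture; chemical, 24 h; MCP-1 by ELISA; bidirectional fit vs DMSO; cytotoxicity via SRB (0.1% stain, 10% TCA fix, 560 nm) in parallel wells.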

The nature of experiment [10]: BSK_LPS_PGE2: BioMAP Diversity Plus: LPS Assay for Prostaglandin E2 (PGE2) Biomarker Activity (AID 2283082).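 As to AC50: secreted prostaglandin E2 measured by ELISA in LPS-stimulated co-culture.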 To be noted: primary human HUVEC with PBMC; actives raise or lower the signal. In short, it runs like this:
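HUVEC plus PBMC co-culture stimulated with LPS; secreted PGE2 quantified by ELISA 24 h after chemical dosing. Activity fitted bidirectionally against DMSO as negative control and baseline; parallel SRB total-protein staining served as cytotoxicity check.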

Read-out in experiment [11]: Macrophage colony-stimulating factor (MCSF), CSF1 (gene 1435)
As to the kind of experiment: BSK_LPS_MCSF: BioMAP Diversity Plus: LPS Assay for Macrophage colony-stimulating factor (MCSF) Biomarker Activity (AID 2283083). To be noted: primary human HUVEC with PBMC; actives raise or lower the signal. The method in brief: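 Compound is added to a human vascular primary co-culture of umbilical vein endothelium and blood mononuclear cells. After 24 h, M-CSF is quantified by ELISA. Signal changes are fitted in both directions against DMSO.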

Read-out in experiment [12]: Tissue Factor, F3 (gene 2152)
As to the kind of experiment: BSK_LPS_TissueFactor: BioMAP Diversity Plus: LPS Assay for Tissue Factor Biomarker Activity (AID 2283084). To be noted: primary human HUVEC with PBMC; actives raise or lower the signal. In short, it runs like this: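 In this co-culture system of umbilical vein endothelium with PBMC, stimulated with LPS, cell-surface CD142 is detected by ELISA at 24 h. Endpoint values derive from bidirectional fitting, DMSO serving as baseline.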

Read-out in experiment [13]: Tumor necrosis factor (Homo sapiens) (UniProt P01375)
The experiment is described as follows: BSK_LPS_TNFa: BioMAP Diversity Plus: LPS Assay for Tumour Necrosis Factor alpha (TNFa) Biomarker Activity (AID 2283085). Conditions: primary human HUVEC with PBMC; actives raise or lower the signal. The method in brief:
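Human umbilical vein endothelial cells co-cultured with PBMC were exposed to test chemical and TNFa measured by ELISA 24 h after dosing. Bidirectional curve fitting was done relative to DMSO as negative control and baseline.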

Read-out in experiment [14]: Vascular cell adhesion molecule 1 (VCAM1), VCAM1 (gene 7412)
The experiment is described as follows: BSK_LPS_VCAM1: BioMAP Diversity Plus: LPS Assay for Vascular cell adhesion molecule 1 (VCAM1) Biomarker Activity (AID 2283086). To be noted: primary human HUVEC with PBMC; actives raise or lower the signal. The method in brief: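 Human umbilical vein endothelial cells co-cultured with peripheral blood mononuclear cells under LPS stimulation were exposed to test chemical for 24 h. VCAM-1 levels were then measured by ELISA, with bidirectional curve fitting relative to DMSO as negative control and baseline.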

Read-out in the next experiment: CD38, CD38 (gene 952)
As to the kind of experiment: BSK_SAg_CD38: BioMAP Diversity Plus: SAg Assay for CD38 Biomarker Activity (AID 2283087). Conditions: primary human HUVEC with PBMC; actives raise or lower the signal. The method in brief: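 Fluorescence ELISA of cell-surface CD38 served as the read-out, with either increase or decrease fitted against DMSO controls. Cells were a human umbilical vein endothelium plus PBMC co-culture under SEB/TSST-1 stimulation, measured 24 h after dosing.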

Read-out in the next experiment: CD40, CD40 (gene 958)
The experiment is described as follows: BSK_SAg_CD40: BioMAP Diversity Plus: SAg Assay for CD40 Biomarker Activity (AID 2283088). Conditions: primary human HUVEC with PBMC; actives raise or lower the signal. The method in brief: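 Fluorescence ELISA read-out of CD40 from umbilical vein endothelium plus peripheral blood mononuclear cells, sampled 24 h after dosing. Values come from bidirectional curve fitting with DMSO as baseline.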

Read-out in another experiment: CD69, CD69 (gene 969)
As to the kind of experiment: BSK_SAg_CD69: BioMAP Diversity Plus: SAg Assay for CD69 Biomarker Activity (AID 2283089).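 As to AC50: cell surface CD69 protein quantified by ELISA with fluorescence detection.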 Conditions: primary human HUVEC with PBMC; actives raise or lower the signal. In short, it runs like this:
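Endothelial/PBMC co-culture; chemical added; 24 h incubation; CD69 ELISA with fluorescence detection; bidirectional fit vs DMSO.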

Read-out in experiment [15]: Monocyte Chemoattractant Protein-1 (MCP1), CCL2 (gene 6347)
The experiment is described as follows: BSK_SAg_MCP1: BioMAP Diversity Plus: SAg Assay for Monocyte Chemoattractant Protein-1 (MCP1) Biomarker Activity (AID 2283090). To be noted: primary human HUVEC with PBMC; actives raise or lower the signal. In short, it runs like this: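 MCP-1 levels in the endothelial–PBMC SAg co-culture were quantified by ELISA at 24 h post-dosing; both increases and decreases versus DMSO scored. Cytotoxicity monitored by SRB total protein in parallel cultures.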

Chain of E-selectin (Homo sapiens) (P16581 whole entry, looked up): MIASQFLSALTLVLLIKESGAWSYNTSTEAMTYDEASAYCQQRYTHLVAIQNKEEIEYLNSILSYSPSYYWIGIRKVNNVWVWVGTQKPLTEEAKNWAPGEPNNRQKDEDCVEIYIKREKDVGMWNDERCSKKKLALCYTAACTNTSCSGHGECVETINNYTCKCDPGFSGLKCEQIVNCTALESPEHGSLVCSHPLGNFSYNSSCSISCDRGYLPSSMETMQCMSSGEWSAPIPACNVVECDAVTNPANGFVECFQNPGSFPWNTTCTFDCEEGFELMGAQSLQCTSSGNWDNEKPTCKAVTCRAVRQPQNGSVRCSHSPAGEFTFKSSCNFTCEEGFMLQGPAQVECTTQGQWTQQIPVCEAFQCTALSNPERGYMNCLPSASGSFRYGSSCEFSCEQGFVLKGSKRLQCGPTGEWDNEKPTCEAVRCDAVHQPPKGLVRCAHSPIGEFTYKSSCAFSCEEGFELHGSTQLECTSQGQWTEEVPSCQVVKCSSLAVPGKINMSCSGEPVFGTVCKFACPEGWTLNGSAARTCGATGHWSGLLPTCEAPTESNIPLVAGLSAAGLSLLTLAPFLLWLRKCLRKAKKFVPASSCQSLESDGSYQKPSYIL
Chain of Tumor necrosis factor (Homo sapiens) (P01375 whole entry, looked up): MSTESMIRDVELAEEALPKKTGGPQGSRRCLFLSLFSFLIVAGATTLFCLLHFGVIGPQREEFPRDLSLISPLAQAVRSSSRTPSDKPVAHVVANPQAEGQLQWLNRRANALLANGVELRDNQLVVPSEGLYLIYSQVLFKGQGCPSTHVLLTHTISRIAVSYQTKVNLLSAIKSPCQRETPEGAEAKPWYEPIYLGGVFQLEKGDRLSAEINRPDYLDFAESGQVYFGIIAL

The term AC50 denotes the concentration giving half of the maximal activity seen. For `CC/C(=C(\c1ccccc1)c1ccc(OCCN(C)C)cc1)c1ccccc1`, the AC50 was 7.86 µM (active) and 9.54 µM (active) in experiment [1]; 8.7 µM (active) and 6.05 µM (active) in [2]; 5.98 µM (active) and 7.88 µM (active) in experiment [3]; 7.84 µM (active) and 8.19 µM (active) in experiment [4]; 9.92 µM (active) and 9.67 µM (active) in experiment [5]; 28.3 µM (active) and 14.3 µM (active) in [6]. Also, the AC50 in experiment [7] is 26.5 µM (active) and 10.8 µM (active); in experiment [8], 9.77 µM (active) and 10.4 µM (active); in [9], 28.3 µM (active) and 12.4 µM (active); in experiment [10], 33.6 µM (active); in experiment [11], 15.3 µM (active) and 8.1 µM (active); in experiment [12], 29.1 µM (active) and 20 µM (active). The concentration at half-maximal activity (AC50) is 28.6 µM (active) and 17.4 µM (active) in experiment [13]; 24.3 µM (active) and 13.6 µM (active) in experiment [14]; 8.87 µM (active) and 7.95 µM (active) with CD38, CD38 (gene 952); 9.12 µM (active) and 6.03 µM (active) in the experiment with CD40, CD40 (gene 958); 8.89 µM (active) and 8.09 µM (active) in the experiment with CD69, CD69 (gene 969); 10.4 µM (active) and 10.1 µM (active) in experiment [15]. In addition, the result in [10] was inactive.
As for `CCCCOCCOCCO`, the outcome in experiment [1], in experiment [2], in experiment [3], in [4], in experiment [5] and in experiment [6] was inactive. The result in experiment [7], in experiment [8], in [9], in experiment [10], in experiment [11] and in experiment [12] was inactive. In addition, the outcome is “inactive” in experiment [13]; “inactive” in [14]; “inactive” in the experiment with CD38, CD38 (gene 952); “inactive” with CD40, CD40 (gene 958); “inactive” with CD69, CD69 (gene 969); “inactive” in [15].
Take `CCC(=O)OCC=Cc1ccccc1`: the result in experiment [1], in [2], in [3], in experiment [4], in experiment [5] and in experiment [6] was inactive. Further, the result in [7], in experiment [8], in experiment [9], in experiment [10], in experiment [11] and in experiment [12] was inactive. Further, the outcome in experiment [13] was “inactive”; in experiment [14], “inactive”; with CD38, CD38 (gene 952), “inactive”; with CD40, CD40 (gene 958), “inactive”; with CD69, CD69 (gene 969), “inactive”; in [15], “inactive”.
On to `NC(=O)c1c(Cl)cccc1Cl`, for which the result in experiment [1], in [2], in [3], in experiment [4], in experiment [5] and in [6] was inactive. Moreover, the result in experiment [7], in experiment [8], in experiment [9], in experiment [10], in experiment [11] and in [12] was inactive. The outcome is “inactive” in [13]; “inactive” in [14]; “inactive” with CD38, CD38 (gene 952); “inactive” in the experiment with CD40, CD40 (gene 958); “inactive” in the experiment with CD69, CD69 (gene 969); “inactive” in [15].
For the molecule `C[C@]12CC[C@@H]3c4ccc(O)cc4CC[C@H]3[C@@H]1CC[C@@H]2O`, the outcome in experiment [1], in experiment [2], in experiment [3], in [4], in experiment [5] and in experiment [6] was inactive. The outcome in experiment [7], in experiment [9], in experiment [10], in experiment [11], in experiment [12] and in experiment [13] was inactive. The AC50 in [8] is 12 µM (active); in experiment [14], 16.5 µM (active); with CD38, CD38 (gene 952) it was 16.7 µM (active); with CD40, CD40 (gene 958), 15.8 µM (active); with CD69, CD69 (gene 969) it was 20 µM (active).
Take `CCCCCCCCCC(=O)OCC`: the result in [1], in [4], in experiment [5], in experiment [6], in experiment [7] and in experiment [8] was inactive. The result in [9], in experiment [10], in experiment [11], in [12], in [13] and in experiment [14] was inactive. In addition, the outcome in the experiment with CD38, CD38 (gene 952) is “inactive”; with CD40, CD40 (gene 958), “inactive”; with CD69, CD69 (gene 969), “inactive”; in experiment [15], “inactive”. For the same molecule, the AC50 in experiment [2] was 32.2 µM (active); in experiment [3], 13.3 µM (active).
